Growth data for 6 compounds are collected here from PubChem BioAssay (NCI).

The structures appear in SMILES notation. Values joined by “and” are separate entries in the source; they are usually repeats but may differ in a detail not shown here. Equal entries are not always repeated. Compounds without any hit were thinned out: in the full panel of roughly 83,000, 20% have a hit.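 Activity criterion: percent growth below 10, measured after cells in 96-well plates were exposed to a single compound concentration for 48 hours.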 Active and inactive are the calls of the source.

Test in all cases: NCI-60 one-dose screen, 48 h (100 = growth as untreated, 0 = no growth, -100 = all killed)
Common to all, as to conditions: 10 µM unless noted

In assay [1] the test system is NCI-H23 lung.
For assay [2], the system named is NCI-H226 lung.
The test system of assay [3] is NCI-H322M lung.
The test system of assay [4] is HOP-62 NSCLC.
The test system of assay [5] is NCI-H460 lung.
For assay [6], the system named is HOP-92 NSCLC.
Assay [7] relates to NCI-H522 lung.
The subject of assay [8] is A549/ATCC NSCLC.
The subject of assay [9] is 786-0 renal.
The test system of assay [10] is COLO 205 colon.
For assay [11], the system named is DU-145 prostate.
Assay [12] relates to K-562 leukemia.
For assay [13], the system named is MALME-3M melanoma.
Assay [14] concerns MDA-MB-231 breast.
In assay [15] the test system is RXF 393 renal.
Assay [16] has as its system SF-268 CNS.
Assay [17] has as its system SF-295 CNS.
For assay [18], the system named is SF-539 CNS.
Assay [19] has as its system UACC-257 melanoma.
In assay [20] the test system is M14 melanoma.

With `Cc1ccc(S(=O)(=O)n2cc([C@@]3(O)C[C@H](CSC#N)OC3=O)c3ccccc32)cc1`, the growth was 82% (inactive) in assay [1]; 85.3% (inactive) in assay [2]; 106% (inactive) in assay [3]; 100% (inactive) in assay [4]; 86.3% (inactive) in assay [5]; -28.2% (active) in assay [6]. In addition, the growth was 86.3% (inactive) in assay [7]; 70.6% (inactive) in assay [8]; 95.6% (inactive) in assay [9]; 59.2% (inactive) in assay [10]; 43.9% (inactive) in assay [11]; 48.5% (inactive) in assay [12]. The growth in [13] was 61.7% (inactive); in assay [14], 55.3% (inactive); in [15], 50.9% (inactive); in assay [16] it was 72.4% (inactive); in assay [17], 94.8% (inactive); in [18] it was 51.2% (inactive). Besides, the growth in assay [19] was 96.1% (inactive).
As to `CCC(=O)C(CC(C)N1CCCCCC1)(c1ccccc1)c1ccccc1` (stereo not drawn), the growth in [1] is 91.6% (inactive); in [2], 92.6% (inactive); in assay [3], 84.7% (inactive); in [4], 85.6% (inactive); in assay [5], 103% (inactive); in assay [6] it was 65.9% (inactive). The growth in assay [7] is 83% (inactive); in [8] it was 87.8% (inactive); in [9], 87.4% (inactive); in assay [10] it was 93% (inactive); in assay [11], 102% (inactive); in assay [12], 82.6% (inactive). Moreover, the growth in assay [13] is 93.6% (inactive); in assay [14], 92.4% (inactive); in [15] it was 129% (inactive); in assay [16], 104% (inactive); in assay [17] it was 89.7% (inactive); in assay [18] it was 98.6% (inactive). For the same compound, the growth is 100% (inactive) in [19] and 98.1% (inactive) in assay [20].
Regarding `CC[CH2][Sn]([Cl])([Cl])[CH2]CC.Oc1ccccc1C=NCCN=Cc1ccccc1O`, the growth in [1] was 56.4% (inactive) and 34.2% (inactive); in assay [2] it was 11% (inactive) and 17.4% (inactive); in assay [3], 105% (inactive) and 92.4% (inactive); in assay [4] it was 103% (inactive) and 83.8% (inactive); in assay [5] it was 110% (inactive) and 90.5% (inactive); in assay [6], 40% (inactive) and 29.2% (inactive). For the same compound, the growth in assay [7] is -87.6% (active) and -83.2% (active); in [8] it was 103% (inactive) and 92.3% (inactive); in assay [9] it was 65.2% (inactive) and 59.1% (inactive); in assay [10], 50.6% (inactive) and -12.1% (active); in assay [11], 81.3% (inactive) and 76.9% (inactive); in [12], 4.37% (active) and -23.9% (active). Moreover, the growth was 4.96% (active) and -43.8% (active) in assay [13]; 38.7% (inactive) and 28.5% (inactive) in assay [14]; 51.7% (inactive) and 1.58% (active) in assay [15]; 49.7% (inactive) and 20.3% (inactive) in assay [16]; 93.2% (inactive) in [17]; 59.9% (inactive) and 37.8% (inactive) in assay [18]. For the same compound, the growth is 51.4% (inactive) and 5.28% (active) in [19]; 69.6% (inactive) and 39% (inactive) in [20].
Turning to `O=c1[nH]c(=O)n(Cl)c(=O)n1Cl`, the growth in assay [1] was 99.2% (inactive); in assay [2], 98.4% (inactive) and 104% (inactive); in assay [3] it was 108% (inactive) and 119% (inactive); in [4], 109% (inactive) and 98.3% (inactive); in assay [5] it was 116% (inactive) and 109% (inactive); in assay [6] it was 101% (inactive) and 91.2% (inactive). Also, the growth is 101% (inactive) and 100% (inactive) in assay [7]; 105% (inactive) and 112% (inactive) in assay [8]; 115% (inactive) and 99.5% (inactive) in assay [9]; 117% (inactive) and 123% (inactive) in [10]; 142% (inactive) in [11]; 109% (inactive) in assay [12]. The growth in [13] was 106% (inactive) and 110% (inactive); in assay [14], 99.1% (inactive) and 113% (inactive); in [15] it was 114% (inactive) and 120% (inactive); in [16], 108% (inactive) and 136% (inactive); in [17], 101% (inactive) and 114% (inactive); in assay [18], 106% (inactive) and 92.5% (inactive). The growth in assay [19] is 99.5% (inactive) and 117% (inactive).
For the compound `CCOC(=O)P(=O)(OCC)OCC`, the growth is 112% (inactive) in [1]; 106% (inactive) in [2]; 82.6% (inactive) in [3]; 109% (inactive) in [4]; 116% (inactive) in assay [5]; 94.9% (inactive) in [6]. The growth in assay [7] is 85.7% (inactive); in assay [8], 101% (inactive); in assay [9], 113% (inactive); in assay [10], 112% (inactive); in assay [11], 115% (inactive); in assay [12] it was 121% (inactive). Moreover, the growth in assay [13] is 122% (inactive); in assay [14], 110% (inactive); in assay [15], 115% (inactive); in assay [16], 104% (inactive); in assay [17] it was 126% (inactive); in assay [18], 106% (inactive). Besides, the growth is 102% (inactive) in assay [19] and 116% (inactive) in [20].
With `O=C(CBr)OCCOC(=O)CBr`, the growth in assay [1] is 84.7% (inactive); in assay [2], 109% (inactive); in [3], 97.7% (inactive); in assay [4], 109% (inactive); in [5], 95% (inactive); in [6], 114% (inactive). Also, the growth is -74.6% (active) in assay [7]; 92.8% (inactive) in [8]; 24.4% (inactive) in assay [9]; 104% (inactive) in [10]; 84.2% (inactive) in [11]; 62.5% (inactive) in [12]. For the same compound, the growth in [13] was 76.3% (inactive); in assay [14] it was 80.6% (inactive); in assay [15] it was -7.57% (active); in assay [16], 89.9% (inactive); in [17], 104% (inactive); in assay [18], 112% (inactive). For the same compound, the growth in [19] was 83.1% (inactive); in assay [20], 81% (inactive).
